ABCB6 inh 2 = ABCB6 transporter inhibitors, primary screen, K562-ABCB6 cells, flow cytometry, MLPCN library; ATP-binding cassette sub-family B member 6 (Homo sapiens), Q9NP58; K562-ABCB6 porphyrin accumulation, 1 h; active compounds read low; fluorescence ratio to DMSO, % at 10 µM; 360,000 tested, 0.19% active; AID 602162, 2011;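 active = fluorescence ratio to DMSO below 75%, the collection mean minus 3 SD; inconclusive = too few cells collected in the well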;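 note: signal is porphyrin accumulated inside mitochondria; 100% equals median channel fluorescence of DMSO control wells; lower ratio means ABCB6 inhibition with less porphyrin fluorescence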
Target sequence (Q9NP58 whole entry, looked up): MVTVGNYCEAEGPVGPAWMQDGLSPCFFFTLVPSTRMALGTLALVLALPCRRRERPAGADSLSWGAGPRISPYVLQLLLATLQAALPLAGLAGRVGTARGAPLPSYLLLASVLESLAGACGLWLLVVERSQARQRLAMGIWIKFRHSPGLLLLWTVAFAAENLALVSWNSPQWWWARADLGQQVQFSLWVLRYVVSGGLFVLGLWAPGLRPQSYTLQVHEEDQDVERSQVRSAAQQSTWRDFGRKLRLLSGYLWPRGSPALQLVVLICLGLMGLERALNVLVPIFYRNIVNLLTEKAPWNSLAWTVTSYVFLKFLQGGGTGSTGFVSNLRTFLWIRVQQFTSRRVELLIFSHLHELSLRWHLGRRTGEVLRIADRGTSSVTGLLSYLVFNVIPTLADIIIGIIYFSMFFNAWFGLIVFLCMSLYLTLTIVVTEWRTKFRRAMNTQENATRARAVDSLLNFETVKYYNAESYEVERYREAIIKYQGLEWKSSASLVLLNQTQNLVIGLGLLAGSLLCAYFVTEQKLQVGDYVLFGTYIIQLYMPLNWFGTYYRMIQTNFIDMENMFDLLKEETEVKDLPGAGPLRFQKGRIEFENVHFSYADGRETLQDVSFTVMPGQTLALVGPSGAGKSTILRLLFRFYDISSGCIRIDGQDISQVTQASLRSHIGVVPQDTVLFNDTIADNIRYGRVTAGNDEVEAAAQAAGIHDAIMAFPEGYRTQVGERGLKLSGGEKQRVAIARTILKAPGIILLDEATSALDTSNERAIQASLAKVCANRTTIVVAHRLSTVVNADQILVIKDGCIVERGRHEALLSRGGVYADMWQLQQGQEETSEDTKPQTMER
H9c2 protect = cardioprotection against H2O2-induced cell death, primary screen, uHTS, H9c2 cells, ATPLite luminescence | protection from H2O2 cell death, % at 20 µM | 360,000 tested, 0.63% active | H9c2 cardiomyocytes, H2O2 injury protection, 2 h;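 active = compounds giving at least 50% protection of heart cells from peroxide-induced death in the single-dose screen, raw or plate-pattern-corrected value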;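 note: 0% = DMSO wells with peroxide and 100% = DMSO wells without peroxide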
iPSC survival up = enhancers of single-cell hiPSC survival, primary screen, ATPlite luminescence; survival enhancement, % at 20 µM; AID 602274, 2012; 360,000 tested, 0.044% active; 100% = ROCK inhibitor wells, 0% = DMSO; in the data active = survival enhancement above about 18%;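 note: cells exposed to compounds for 16 hours before the ATP read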
Myeloid diff MLP = induction of myeloid progenitor differentiation, primary screen, cell-based, flow cytometry, MLPCN library; ER-HoxA9 myeloid progenitors, lysozyme-GFP differentiation; calls only at 10 µM; 360,000 tested, 1% active; AID 624256, 2012;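 active = normalized GFP-positive differentiation at or above the plate's own cutoff, the solvent-only control mean plus 3 SD; inconclusive = no clear call, values can overlap the other calls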;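 note: cells exposed to compound for four days before flow analysis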
beta cell repl = inducers of MIN6 beta-cell proliferation, primary screen, ATP luminescence, uHTS | MIN6 cells proliferation, ATPlite luminescence, 48 h; cells starved in 0.2% serum; 100% = growth in 10% serum | proliferation, % at 10 µM | 330,000 tested, 0.29% active;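 active = compounds whose signal lies at least 3.5 SD above the mean of all wells on their plate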;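 note: 0% = DMSO-treated cells in low-serum medium and 100% = 10% serum control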
Myeloid diff = inducers of myeloid progenitor differentiation, confirmation, cell-based, GFP/Mac1 flow cytometry, cherry pick 01; shares compounds with Myeloid diff MLP; ER-HoxA9 myeloid progenitors, GFP/Mac1 double-positive flow; calls only; 2,300 tested, 2% active; AID 651706, 2012;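 active = share of green or green-and-red cells above 9 and 9% in run 1 or 4 and 3% in run 2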
GFP autofluor = flagged as fluorescent in myeloid differentiation counter-screen | shares compounds with Myeloid diff MLP | ER-HoxA9 myeloid progenitors, no estrogen, GFP autofluorescence flow cytometry; vehicle wells 0%, positive control 100% | fluorescence response, % (test concentration not listed) | 2,300 tested, 7.4% active | AID 651707;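 active = over 5% cells positive for green fluorescent reporter, or over 2% positive for both it and APC stain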;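 note: range taken on the double positive population between DMSO and positive control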
An asterisk follows results filed as active; i = inactive; ? = inconclusive; . = no result shown; + = active, no number. Rows were chosen to be rich in hits. Some 2.2% of all compounds tested hit in one or more screens of this group.

SMILES | ABCB6 inh 2 | H9c2 protect | iPSC survival up | Myeloid diff MLP | beta cell repl | Myeloid diff | GFP autofluor
COc1cc(C2N(c3ccccc3)CCN2c2ccccc2)ccc1OC(C)=O | 97 | -9 | 2 | i | -2 | . | .
CCOc1ccc2[nH]cc(S(=O)(=O)c3ccc(F)cc3)c(=O)c2c1 | 99 | -16 | 0 | i | -2 | . | .
COc1cc2c(cc1N/C=C(\C#N)c1nc(-c3ccc(F)cc3)cs1)oc1ccccc12 | 114 | 9 | 1 | + | 0 | i | 7.2*
COc1cccc(Cn2nnc(C(=O)Nc3cc(C)ccc3OC)c2N)c1 | 99 | -18 | -5 | + | -3 | i | 88*
COc1ccc(S(=O)(=O)Nc2ccccc2C)cc1 | 96 | -6 | 0 | i | 1 | i | 0
COc1ccc(/C=C/C(=O)c2c(C)nc3ccccn23)cc1 | 95 | 32 | -2 | i | 2 | . | .
O=C(Cc1ccccc1)NCC(=O)OCC(=O)c1ccc(OC(=O)c2ccccc2)cc1 | 103 | 0 | 1 | i | -1 | i | 0
Cc1nc2ccc(S(=O)(=O)NCC(=O)N3CCC(N4CCCCC4)CC3)cc2s1 | . | -2 | -1 | i | 2 | . | .
CC(=O)NC(c1ccc(Cl)cc1)c1ccc2cccnc2c1O (configuration not stated) | 101 | 30 | 1 | ? | . | . | .
Cc1nc(NCc2cccnc2)c2c3c(sc2n1)CC(C)CC3 (configuration not stated) | 100 | 2 | 1 | i | -4 | . | .
O=C(CN1CCOCC1)Nc1c(C(=O)C2CC2)oc2ccccc12 | 94 | 0 | 0 | i | 1 | . | .
O=C1N/C(=C\c2nc3ccccc3s2)c2ccccc21 | . | . | . | . | 5 | . | .
CCN1/C(=C/C(C)=O)Sc2ccc(OC)cc21 | 99 | -1 | 0 | i | -4 | . | .
O=c1[nH][nH]cc1C=Nc1cc(Cl)ccc1O | 111 | 19 | -2 | i | -4 | i | 0
CC(C)c1ccc(/C=C(\c2nc3ccccc3[nH]2)S(=O)(=O)c2ccccc2)cc1 | 93 | -20 | -1 | + | -6 | i | 0
O=C(O)c1ccc(Nc2ncnc3scc(-c4ccccc4)c23)cc1 | 108 | 3 | -1 | + | -2 | i | 0
O=C(O)c1csc(Br)c1Br | 101 | -5 | -1 | i | -2 | . | .
Clc1ccc(C=Cc2ccccn2)c(Cl)c1 | 97 | -16 | -6 | i | . | . | .
O=C(COC(=O)C1CCC1)Nc1ccccc1Sc1ccccc1 | 94 | 1 | 3 | i | -3 | . | .
CC1CCc2sc(C(=O)N(C)CC(=O)Nc3cccc(F)c3)cc2C1 (configuration not stated) | 96 | -9 | 0 | i | -4 | . | .
Cc1ccc2cc(C#N)c(N3CCCN(C(=O)C4CCCO4)CC3)nc2c1C (configuration not stated) | 96 | 21 | -1 | i | -5 | i | 1
COc1ccc(Nc2c(-c3cc4ccccc4o3)nc3nc(C)cc(C)n23)cc1 | 125 | . | 0 | i | . | . | .
Cc1ccc(S(=O)(=O)N2CCCCC2CCNC(=O)C(=O)Nc2ccccc2F)cc1 (configuration not stated) | 101 | -5 | 1 | + | -5 | i | 0
COc1ccc(NC(=O)O/N=C/c2ccccc2Cl)cc1 | 97 | -4 | -1 | i | -3 | . | .
